Assay outcomes deposited in PubChem BioAssay by National Center for Advancing Translational Sciences (NCATS).
Only some compounds are listed: those with a hit (about 8% of all), similar ones and a draw of the others.
KB-V1 MDR tox: KB-V1 MDR subline cytotoxicity | KB-V1 MDR cells viability, CellTiter-Glo, 72 h | Potency, µM (highest dose often 46.1 µM), usual class: cytotoxic | 400,000 tested, 3.4% active; note: % is set by controls: 0 for no effect and ±100 for the full control effect; nearly all actives have a fitted effect of over 60% in size
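Readout: CellTiter-Glo luminescence, 10 min after addition. Cells: KB-V1 MDR subline, 72 h at 37 degrees C with compound. Analysis: corrected, normalized data fitted to concentration-effect curves.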
HT1080 IDH1KD tx: toxicity to HT-1080 IDH1 knockdown cells (counter line); HT-1080 IDH1 knockdown viability, ATP luminescence, 48 h; Potency, µM (highest dose often 46.1 µM), inactives show at the top dose activity, negative = toxicity, hits mostly cytotoxic; 360,000 tested, 2% active; AID 686971;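 note: 0% = DMSO wells and -100% = cell-free medium wells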
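HT-1080-IDH1KD cells (IDH1 knocked down), 750/well in RPMI with 5% FBS, treated with compound 48 h at 37 degrees C. Viability by CellTiter-Glo luminescence, normalised to DMSO and no-cell wells; concentration-response curves classed.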
HT1080NT lethal: kills 2HG-producing HT-1080-NT fibrosarcoma cells; HT-1080-NT fibrosarcoma viability, CellTiter-Glo ATP luminescence, 48 h; Potency, µM (titrated, usually from 46.1 µM), without a hit: top-dose activity, negative = less viability, most hits filed as cytotoxic; 360,000 tested, 1.6% active;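 note: NT is the 2HG producing partner of a matched IDH1 knockdown line; 0% = DMSO-treated cells and -100% = media-only wells without cells; nearly all actives have a fitted effect of over 55% in size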
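Compounds were tested in concentration-response format on HT-1080-NT cells for 48 hours at 37 degrees C. Cell viability came from CellTiter-Glo luminescence; curves were classified by r2, response magnitude and activity.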
SW480 rereplic: DNA re-replication induction in SW480 cells. Potency, µM (series often up to 46.1 µM), inactives show at the highest dose re-replication activation, usual class: activators. SW480 DNA re-replication, Hoechst DNA content imaging, 48 h. 340,000 tested, 1.8% active. AID 624297; note: % of control where 0% means no effect; nearly all actives have a fitted effect of over 55% in size
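Image-based read-out: total Hoechst fluorescence of nuclei (405 nm excitation, 500-530 nm emission), with hits raising the fraction of high-intensity nuclei. SW480 colon cells incubated 48 hr with compounds at 37 C.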
MCF10A rereplic: induces DNA re-replication in MCF 10a normal breast cells. MCF 10A DNA re-replication, Hoechst nuclear intensity, 48 h. Potency, µM (doses to about 46.1 µM), for inactives: top-dose activity, positive = re-replication, actives largely listed as activators. AID 624296. 350,000 tested, 2.9% active; note: % of control where 0% means no effect; nearly all actives have a fitted effect of over 50% in size
KB-3-1 cytotox: KB-3-1 parental cell cytotoxicity | KB-3-1 viability, CellTiter-Glo ATP luminescence, 72 h | Potency, µM (titrated, usually from 46.1 µM), actives largely listed as cytotoxic | 400,000 tested, 1.4% active | AID 1347075; note: % is set by controls: 0 for no effect and ±100 for the full control effect; nearly all actives have a fitted effect of over 60% in size
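Parental KB-3-1 viability, qHTS format: 72 h compound exposure, 37 °C; CellTiter-Glo; media-only wells and DMSO plates as controls; concentration-effect fits on corrected data.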
Numbers without * were called inactive; i = inactive; ? = inconclusive; · = no result given. Calls come from the whole dose curve; as a rule, active = well fitted curve in the direction sought with a large enough effect; inconclusive = small, poorly fitted or top-dose-only effect, or another doubt; inactive = no such curve, though single readings can be large; an effect the other way counts as inactive or inconclusive. Potency is the fitted concentration of half-maximal effect.

SMILES | KB-V1 MDR tox | HT1080 IDH1KD tx | HT1080NT lethal | SW480 rereplic | MCF10A rereplic | KB-3-1 cytotox
COc1ccc(N=Cc2c(O)n(-c3ccc(OC)cc3)c(=O)c3ccccc23)cc1 | i | 19% | 17% | 20% | ? | i
COc1ccc2nc(NC(=O)c3ccc4ncsc4c3)sc2c1 | i | ? | ? | ? | 15µM* | i
O=C(O)c1ccccc1NC(=O)N1c2ccccc2Sc2ccccc21 | i | · | · | · | · | i
CN(C)S(=O)(=O)c1cccc(NC(=O)c2ccc(OC(F)(F)F)cc2)c1 | 2.6µM* | 3% | 9% | -126% | 0% | ?
CCOC(=O)c1sc2nc(C)nc(NCc3ccc(F)cc3)c2c1C | i | 21µM* | 18µM* | ? | ? | i
Cc1nnc(C)n1/N=C/c1c(O)ccc2ccccc12 | ? | 1% | -8% | -2% | -1% | i
Cc1cc(O)c(C(c2cccc(F)c2)N2CCN(c3ccccc3)CC2)c(=O)n1Cc1ccco1 (centres undefined) | i | · | · | · | · | i
COc1ccc(-c2oc3ccc(N4CCOCC4)cc3c2C#Cc2ccc(N)cc2)cc1 | ? | 23µM* | 16µM* | ? | 5.8µM* | ?
COc1ccc(NC(=O)c2cc(C(C)=O)n3ccccc23)cc1 | i | · | · | · | · | i
O=C(CCN1CCN(C(=O)c2ccccc2)CC1)c1ccc(Br)cc1 | ? | -26% | ? | ? | 16µM* | i
NNC(=O)C(=O)Nc1ccc(O)cc1 | i | ? | 7.3µM* | -29% | ? | ?
CCOC(=O)CS(=O)(=O)c1nc(-c2ccc(F)cc2)cc(C(F)(F)F)n1 | i | 13µM* | 6.5µM* | 21% | 3.7µM* | 3.3µM*
O=C(Cn1cc(S(=O)(=O)Cc2ccccc2Cl)c2ccccc21)Nc1ccc(F)cc1F | i | · | · | · | · | i
COCC(C)NC(=O)CCS(=O)(=O)c1nc(-c2ccc(OC)cc2)cc(C(F)(F)F)n1 (centres undefined) | i | 23µM* | ? | 9% | 3.7µM* | i
COc1cc(OC)c(C=Cc2ccncn2)c(OC)c1 | i | 0% | 11% | · | · | i
CN=Cc1nc(-c2ccccc2)oc1O | i | -10% | -5% | -6% | -1% | i
COC(=O)c1cc(C)nc2c1c(=O)nc(SCc1ccccc1F)n2C1CC1 | i | · | · | · | · | i
CC(C)Oc1ccc(C(=O)NC2CCCCC2)cc1 | i | 4% | 7% | 2% | -3% | i
COc1ccc(CNC(=O)C2CC(c3cccc(OC)c3)=NO2)cc1 (centres undefined) | i | -1% | 4% | 0% | 2.8µM* | i
CC(=O)Nc1ccc(NC(=O)Cc2ccc(-c3ccccc3)cc2)cc1 | i | 0% | 9% | -2% | 8% | i
CC(=NNC(=O)c1ccncc1)c1ccc(O)cc1O | i | ? | -18% | ? | ? | ?
CC(Oc1ccc(Cl)cc1Cl)C(=O)NNC(=O)c1ccncc1 (centres undefined) | i | -7% | ? | -1% | -1% | i
COc1ccc2c(c1)c1c(c(=O)n(-c3ccccc3C)c(=O)n1CC(=O)N1CCCC1)n2C | i | · | · | · | · | i
CCC(C)Sc1cc(C(F)(F)F)c(C(=O)Nc2ccc(Cl)cc2)cn1 (centres undefined) | ? | 23µM* | ? | 16% | ? | i
CCCC(=O)NC(NC(=S)Nc1ccc(N=Nc2ccccc2)cc1)C(Cl)(Cl)Cl (centres undefined) | 18µM* | 18µM* | ? | 6% | 13µM* | 15µM*
SMILES | KB-V1 MDR tox | HT1080 IDH1KD tx | HT1080NT lethal | SW480 rereplic | MCF10A rereplic | KB-3-1 cytotox
Fc1ccc(C2CC(c3ccco3)=NN2c2ccccc2)cc1 (centres undefined) | i | -4% | 0% | 21µM* | 0.92µM* | i
CCOc1ccccc1C1C2CCCCC2(O)CCN1C(=O)c1cccs1 (centres undefined) | 23µM* | -2% | 2% | 7% | -3% | i
Cc1cc(C(=O)CN2C(=O)C(=O)N(Cc3ccco3)C2=O)c(C)n1CCc1ccccc1 | 16µM* | ? | ? | ? | 4.6µM* | ?
OC(COC(c1ccc(Cl)cc1)c1ccc(Cl)cc1)CN1CCN(c2ccccn2)CC1 (centres undefined) | ? | ? | ? | ? | ? | 18µM*
N#Cc1ccc(-c2ccco2)nc1SCC(=O)c1ccc(Cl)cc1 | i | -15% | -23% | 8% | 7.9µM* | i
CCOc1ccc(NC(=O)c2cnccn2)cc1 | i | -14% | -3% | -1% | -2% | ?
COc1cccc(/C=c2/[nH]c(=O)/c(=C\c3cccc(OC)c3OC)[nH]c2=O)c1OC | i | · | · | · | · | i
COc1ccccc1CNC(=O)c1ccc(Cn2c(SCc3ccccc3)nc3cccnc32)cc1 | i | · | · | · | · | i
Cn1c2ccccc2c(=O)c2ccc(F)cc21 | ? | 2% | 7% | 16µM* | ? | i
CCOc1ccc(N(C)S(=O)(=O)c2cc(-c3cc(C)no3)ccc2C(C)C)cc1 | i | -6% | 5% | ? | ? | ?
Cc1cc(C(=O)CN2C(=O)C(=O)N(Cc3ccco3)C2=O)c(C)n1CCc1ccc(F)cc1 | 15µM* | ? | ? | ? | ? | 18µM*
CCCCc1ccc(NC(=O)COC(=O)c2ccccc2OCC(=O)Nc2ccc(Br)cc2)cc1 | i | · | · | · | · | ?
CC(C)(C)C1=CC(=O)C(=O)C(C(C)(C)C)=C1 | 13µM* | ? | ? | 18µM* | ? | i
CCOC(=O)c1cc(S(=O)(=O)Nc2ccc(C)cc2Cl)[nH]n1 | i | · | · | · | · | i
COC(=O)c1ccccc1NC(=O)c1ccc2c(c1)CCN2S(C)(=O)=O | i | · | · | · | · | i
CCc1cccc(NC(=O)Cn2c(=O)n(Cc3ccccc3)c(=O)c3c2c2cc(OC)ccc2n3C)c1 | i | · | · | · | · | i
